Among all 44,000 compounds or so, fewer than 10 were called active. Inconclusive results (about 2%) are left out. Calls come from the whole dose curve; as a rule, active = well fitted curve in the direction sought with a large enough effect; inconclusive = small, poorly fitted or top-dose-only effect, or another doubt; inactive = no such curve, though single readings can be large or run the other way. Not all results are given here.
Target: Galactokinase (Homo sapiens) (UniProt P51570)
Assay: qHTS Assay for Inhibitors of Human Galactokinase (GALK): NCGC Sytravon Library Screen;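 note: plate controls were full GALK reaction for no effect and reaction lacking GALK for full effect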
Details: recombinant GALK, Kinase-Glo ATP luminescence, 1 h; series mostly up to 57.5 µM; activity, negative = inhibition: at the top concentration
Text: Inherited deficiency of galactose-1-phosphate uridyltransferase (GALT) can result in a potentially lethal disorder called Classic Galactosemia (OMIM 230400). Several lines of evidence indicate that an elevated level of galactose-1-phosphate (gal-1-p), the product of galactokinase (GALK), is a major, if not sole, pathogenic mechanism in patients with classic galactosemia. Therefore, finding inhibitors of GALK is a potential novel therapy for this inherent metabolic disease and is the long term goal of this project. This screen is run against the NCGC Sytravon compound library collection. GALK (provided by Kent Lai) was assayed using ATP and D-(+)-Galactose (Sigma-Aldrich cat# G0750) as substrates. Promega Kinase-Glo Plus technology was used to detect kinase activity. Reactions with and without GALK were used as negative and positive controls together with Protein Tyrosine Phosphatase CD45 inhibitor (EMD Bioscience cat# 540215) which is shown to inhibit GALK activity. Decrease in activity corresponds to inhibition of the enzyme is the desired outcome for this assay. NIH Molecular Libraries Probe Production Network [MLPCN] NIH Chemical Genomics Center [NCGC] Grant: R03 MH085689-01 PI Name: Kent Lai Ph.D., University of Utah
NCGC Assay Protocol Summary: Three uL/well of ATP-buffer solution (35 uM ATP, 20mM HEPES pH8.0, 5 mM MgCl2, 60 mM NaCl, 1 mM DTT, 0.01% BSA final concentration) was dispensed into 1536-well, assay plates (Greiner, solid white medium-binding plates) with Aurora Discovery BioRAPTR Flying Reagent Dispenser (FRD; Beckton-Dickenson). Compound solution (23 nL) was transferred to the assay plate using the Kalypsys 1536-pin tool. One uL/well GALK-galactose solution (5 nM GALK, 100 uM galactose, 20 mM HEPES pH8.0, 5 mM MgCl2, 60 mM NaCl, 1 mM DTT, 0.01% BSA final concentration) was then added using the FRD yielding a total kinase reaction volume of 4 uL/ well. After 1 hour of room temperature incubation, 4 uL Kinase-Glo Plus reagent was added for a final assay volume of 8 uL/ well. Luminescence was detected with the ViewLux plate reader (Perkin Elmer, Waltham, MA) after 10 min incubation using a 1 sec exposure time and 2x binning.

Chain of Galactokinase (Homo sapiens) (P51570 whole entry, looked up): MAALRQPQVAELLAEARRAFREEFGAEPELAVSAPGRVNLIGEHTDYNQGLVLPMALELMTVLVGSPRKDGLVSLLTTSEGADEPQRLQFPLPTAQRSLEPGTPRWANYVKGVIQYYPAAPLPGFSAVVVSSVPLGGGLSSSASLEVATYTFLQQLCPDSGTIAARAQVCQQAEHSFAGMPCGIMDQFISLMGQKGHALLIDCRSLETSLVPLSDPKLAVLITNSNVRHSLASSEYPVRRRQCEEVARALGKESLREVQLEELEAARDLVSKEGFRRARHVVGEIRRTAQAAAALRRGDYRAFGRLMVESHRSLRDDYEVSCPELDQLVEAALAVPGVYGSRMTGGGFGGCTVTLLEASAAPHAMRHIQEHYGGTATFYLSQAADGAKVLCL

activity, negative = inhibition, inactive:
O=S(=O)(NCC(c1ccco1)N1CCOCC1)c1cc(F)ccc1F (stereo unspecified) -5.26%
COc1ccc(-c2nc(C)c(CCNC(=O)c3ccc(C(F)(F)F)cc3)s2)cc1OC -7.93%
CCOC(=O)c1cccc(NC(=O)C(Cc2ccccc2)NS(=O)(=O)c2cccc3nsnc23)c1 (stereo unspecified) 7.9%
Cc1ccccc1Nc1nn2c(=O)c3ccc(C(=O)NCCc4ccc(Cl)cc4)cc3nc2s1 0.366%
CCOc1ccc(C(=O)N2CCN(CCc3ccccn3)CC2)cc1 0.691%
COc1ccccc1CNCc1ccc(C(=O)O)s1 -3.41%
COc1ccccc1CNC(=O)c1ccccc1NC(=O)c1nsc2ccccc12 -9.67%
Cc1sc2ncn(CC(=O)N3CCN(c4ccc(F)cc4)CC3)c(=O)c2c1S(=O)(=O)N1CCN(c2ncccn2)CC1 0.246%
COc1ccc(OC)c(NC(=O)/C=C/c2ccc(C)o2)c1 2.78%
Cc1ccc(CNC(=O)CCC(=O)N2Cc3ccccc3Oc3ncccc32)cc1 -0.764%
Cc1nn(CC(=O)NCCc2ccccc2)c(=O)c2c1sc1ccccc12 -10.7%
COc1ccc(OC)c(NC(=O)CN2CCCN(Cc3cc(C)ccc3C)S2(=O)=O)c1 1.05%
O=C(NCCCN1CCN(c2cccc(Cl)c2)CC1)c1nnc(Cc2ccc(F)cc2Cl)o1 0.501%
CC1=C(c2ccc(C)c(C)c2)S(=O)(=O)NC1=NCc1ccccc1Cl 3.69%
COc1ccc(S(=O)(=O)NCCc2cc3ccc(C)c(C)c3[nH]c2=O)cc1 1.2%
CCc1cccc(C)c1Nc1c(-c2ccc(N(C)C)cc2)nc2ncccn12 1.49%
COc1ccc(NC(=O)Cn2c(=O)n(Cc3ccc(C(=O)NCc4ccccc4Cl)cc3)c(=O)c3ccccc32)cc1 1.58%
CCC(=O)Nc1ccc2nc(SCC(=O)N3CCc4ccccc43)sc2c1 1.4%
Cc1ccc(-n2c3nc(=O)[nH]c(=O)c-3cc3c(Cl)cccc32)cc1 -0.166%
Cc1ccc(SCC(=O)Nc2ccc3oc(-c4ccccc4C)nc3c2)cc1 -12.2%
COc1ccc(NC(=O)CSc2nc3ccccc3n2CC(=O)N2CCCCC2C)cc1 (stereo unspecified) -1.23%
CCOc1ccc(CCNC(=O)CSc2cc(=O)n(C)c3ccc(Cl)cc23)cc1OCC 0.0807%
O=C(Cn1c(=O)n(Cc2ccccc2)c(=O)c2sc3ccccc3c21)Nc1ccccc1F 5.92%
Cc1cccc2c(=O)cc(CSc3ccccc3NC(=O)C(C)C)[nH]c12 -0.731%
COc1cc(OC)c(OC)cc1/C=C/c1nc2cc3ccccc3cc2c(=O)n1-c1ccc(F)c(Cl)c1 -0.852%
Cc1ccc(C(=O)Nc2nc(-c3ccccc3)ns2)cc1 0.054%
Cc1ccc(C)c(Cn2c(=O)n(CCC(=O)NCc3ccc4c(c3)OCO4)c(=O)c3sccc32)c1 -5.4%
Cc1ccc(CNS(=O)(=O)c2ccc(C(=O)N(C)C)s2)cc1 2.1%
O=C(NCc1ccc2c(c1)CCN2C(=O)c1ccccc1)Nc1cc(F)ccc1F -8.63%
CN(C(=O)CSc1nc2ccccc2n1Cc1ccccc1C#N)c1ccccc1 -3.63%
CCCn1c2ccccc2c2cnn(CC(=O)NCC3CCN(Cc4ccc(C)cc4)CC3)c(=O)c21 0.1%
COc1ccc(-c2noc(CSc3nnc(-c4ccccc4)n3-c3ccc(F)cc3)n2)c(OC)c1 3.13%
Cc1nnc(NC(=O)CSc2nc3c([nH]c4ccccc43)c(=O)n2-c2cccc(Cl)c2)s1 -7.52%
CCOc1ccc(CCNC(=O)c2cc3c(=O)n(C)c4ccccc4c3n2C)cc1 1.83%
O=C(CSc1nc2c(c(=O)[nH]1)CN(Cc1ccc(F)cc1)CC2)Nc1ccccc1Cl 3.32%
O=C(Cc1ccc(Cl)cc1)NCC(c1cccs1)S(=O)(=O)c1ccc(Cl)cc1 (stereo unspecified) 0.239%
O=C(Nc1ccc(Br)cc1)c1ccc(Br)c(S(=O)(=O)NCc2ccccc2)c1 0.305%
Cc1ccc(-c2cn3c(n2)sc2cc(C(=O)NCc4cccs4)ccc23)c(C)c1 4.3%
CCc1ccccc1NC(=O)c1ccc(F)c(S(=O)(=O)NC2CCCCCC2)c1 1.07%
CCc1cccc(NC(=O)CSc2nccn2C)c1 -2.55%
COc1ccc(CCNc2ncnc3c2cnn3-c2ccc(C)cc2)cc1 0.59%
Cc1cccc(-c2nc(SCc3ccc(Br)cc3)n3[nH]c(=O)cc3n2)c1 4.56%
CC(CCCc1ccccc1)NC(=O)c1nn(-c2ccc(Cl)cc2)nc1CO (stereo unspecified) 2.68%
COc1ccc(CNc2nc(-c3ccc(Cl)cc3)cc(C(F)(F)F)n2)cc1 -1.42%
CCn1cc(CCC(=O)NCc2ccc(F)cc2)c2ccccc21 3.15%
CCN(c1ccc(Cl)cc1)S(=O)(=O)c1nnc(NC(=O)c2ccco2)s1 1.43%
CCc1nn(CC(=O)Nc2cccc(C)c2C)c(=O)c2cc3sccc3n12 -10.4%
Cc1c(Cl)cccc1NC(=O)C1CCCN(C(=O)c2cnn(-c3ccccc3)c2-n2cccc2)C1 (stereo unspecified) 5.36%
CCc1ccccc1OCCSc1nc(-c2cccs2)nc2cc(=O)[nH]n12 -3.94%
COc1ccc2cc(-c3nc(Cl)c4c5c(sc4n3)CC(C)CC5)c(=O)oc2c1 (stereo unspecified) 7.47%
Cc1ccc2cccc(NC(=O)C(C)Oc3ccc(C)c(C)c3)c2n1 (stereo unspecified) 2.77%
CCCCc1nn2c(=O)cc(COC(=O)c3ccccc3NC(=O)C(C)(C)C)nc2s1 0.0179%
O=C(CSc1nc(=O)[nH]c2c1CCCC2)Nc1cc(C(F)(F)F)ccc1Cl -1.93%
CC(NC(=O)c1cc2c(=O)n3ccccc3nc2n(C(C)C)c1=N)c1ccccc1 (stereo unspecified) 16.3%
COc1ccccc1CNS(=O)(=O)c1cc(Br)cc2c1N(C(C)=O)C(C)C2 (stereo unspecified) -5.64%
Cn1c(=O)cc(OCC(=O)N2CCN(c3ccccc3F)CC2)c2ccccc21 0.123%
COc1ccc(CNC(=O)CCc2c(C)nn(-c3ccc(N4CCCC4)nn3)c2C)cc1 -0.105%
O=S(=O)(NCCS(=O)(=O)N1CCN(c2ccccc2)CC1)c1ccc(Cl)cc1 2.24%
CCCN1CCN(CCCNC(=O)c2ccc3nc(Cc4ccccc4)oc3c2)CC1 -0.181%
CCN(Cc1ccccc1)C(=O)c1cn(-c2cccc(OC)c2)c(=O)c2ccccc12 0.495%
COc1ccc(NS(=O)(=O)c2cc3c4c(c2)CC(=O)N4CCC3)cc1Cl 0.222%
CC(=O)N1CCCc2ccc(NS(=O)(=O)c3ccc(F)cc3F)cc21 0.29%
CCc1nc(-c2cc(S(=O)(=O)N3CCN(c4ccc(OC)cc4)CC3)ccc2OC)no1 3.93%
Cc1ccc(NC(=O)Cn2c(=O)n(-c3ccccc3)c(=O)c3c4c(sc32)CCCC4)cc1 6.16%
COc1cccc(CNC(=O)CN2C(=O)CCc3cc(S(=O)(=O)N4CCOCC4)ccc32)c1 -0.942%
C#CCOc1ccc(C2CC(=O)Nc3c2c(C)nn3-c2nc(C)cc(C)n2)cc1 (stereo unspecified) -0.329%
Cc1cccc(NC(c2cccc(F)c2)c2ccc3ccc(C)nc3c2O)n1 (stereo unspecified) -1.92%
O=C(CCS(=O)(=O)c1cc(Br)cc2c1N(C(=O)C1CC1)CC2)Nc1ccc(Br)cc1F 1.92%
CCOC(=O)c1ccc(N2C(=O)c3n[nH]c(-c4ccco4)c3C2c2ccc(O)cc2)cc1 (stereo unspecified) 0.26%
O=C(CC1Oc2ccc(Cl)cc2NC1=O)NCc1ccccc1 (stereo unspecified) -9.65%
COc1ccc(-n2c(C)nc3c(cnn3-c3ccc(F)cc3)c2=O)cc1 6.98%
COc1ccc(CCN2C(=O)N(c3cccc(OC)c3)C(=O)C2CC(=O)Nc2ccccc2)cc1 (stereo unspecified) 4.98%
COc1ccc(CCNC(=O)CCc2c(C)nc3c(c(C)nn3-c3ccc(C)c(C)c3)c2C)c(OC)c1OC -1.7%
O=C1CCCc2cc(S(=O)(=O)N3CCCC(C(=O)NCc4ccccc4)C3)ccc2N1 (stereo unspecified) 0.641%
COc1ccccc1NC(=O)CSc1oc(-c2ccco2)nc1S(=O)(=O)c1ccc(Br)cc1 -0.198%
O=C(CSc1cn(CC(=O)N2CCOCC2)c2ccccc12)Nc1ccccc1 -10.9%
CCCNc1ncnc2c1c(-c1ccccc1)cn2-c1ccc(OCC)cc1 -0.973%
COc1cccc(CNC(=O)c2ccc3c(c2)sc2nc(-c4cccc(OC)c4)cn23)c1 1.05%
COc1ccc(NC(=O)N2CCCn3nc(C)cc32)cc1OC 1.03%
CC(C)c1ccc(NC(=O)Cn2c3ncccc3c(=O)n2-c2ccccc2)cc1 -0.715%
Cc1cn(C)c(CC(=O)NCc2ccc(Cl)cc2)c1C(=O)O -2.28%
O=C(NCc1ccccc1)C1CCN(S(=O)(=O)c2ccc3[nH]c(=O)ccc3c2)CC1 2.14%
Cc1cc(C)c(NC(=O)CCc2c(C)nc3c(c(C)nn3C(C)(C)C)c2C)c(C)c1 0.89%
CCOC(=O)c1ccc(NC(=O)CSc2nc3c([nH]c4ccccc43)c(=O)n2C)cc1 -9.08%
COc1cccc(NC(=O)c2csnn2)c1 -5.21%
CCc1nc2c(cnn2-c2ccc(C)cc2)c(=O)n1-c1ccc(C)cc1 8.26%
CCC1(C)CC(=O)c2c(ccc3oc(C(=O)Nc4ccc(C(C)=O)cc4)c(C)c23)O1 (stereo unspecified) -4.05%
COc1ccc2oc(-c3ccc(C)c(NC(=O)c4sc5ccccc5c4Cl)c3)nc2c1 -14.9%
CCOC(=O)Cn1c(=O)n(-c2ccccc2OC)c2nc(-c3cccc(F)c3)nc(C(N)=O)c21 0.826%
Cc1ccc(NC(=O)c2cn3c4c(ccc(Cl)c4c2=O)OC(C)C3)cc1C (stereo unspecified) -3.8%
CCCCS(=O)(=O)c1oc(-c2cccs2)nc1S(=O)(=O)c1ccccc1 3.76%
O=C(CSc1ncc(CO)n1Cc1ccc(F)cc1)NCc1ccco1 -0.478%
CNc1ccc(-c2nc(-c3ccccc3C)no2)cc1[N+](=O)[O-] -1.05%
CCc1ccccc1NC(=O)Cn1c(=O)n(-c2cccc(C)c2)c(=O)c2c1c1cc(OC)ccc1n2C 3.81%
CCOC(=O)c1c(S(=O)(=O)N2CCCC(C(=O)NCc3cccc(C)c3)C2)c(C)n(C)c1C (stereo unspecified) 3.27%
CCOc1ccccc1NC(=O)c1ccc2c(c1)CCN2S(=O)(=O)c1ccc(C)cc1 2.78%
